Experimental data reported in PubChem BioAssay AID2551 (National Center for Advancing Translational Sciences (NCATS), 2010).
The campaign covered roughly 310,000 compounds. About 17,000 (5.5%) were called active. Where a call stands in place of a potency, no number is given. Not shown: some 11% with an inconclusive outcome. This is one part of a sample in which actives are shown more often than they occur. Calls follow the shape of the dose curve; as a rule, active = well fitted inhibition curve with a large enough effect; inconclusive = small, poorly fitted or top-dose-only effect, or effect the other way; inactive = no such curve, though single readings can be large or run the other way.

target: Nuclear receptor ROR-gamma (Mus musculus) (UniProt P51450); assay: qHTS for inhibitors of ROR gamma transcriptional activity; details: Drosophila S2 Gal4-RORgamma UAS-luciferase reporter, 20 h; series mostly up to 53.6 µM; also: nearly all actives have a fitted effect of over 60% in size
Outline: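 Stably transfected Drosophila Schneider cells are the test system, with ROR gamma fused to Gal4 and luciferase under UAS control; luminescence is read after 20 hr of 700 uM copper sulfate induction at ambient temperature.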
Potency is read from the fitted curve at half-maximal effect.

Sequence of Nuclear receptor ROR-gamma (Mus musculus) (P51450 whole entry, looked up, the tested form may be a part): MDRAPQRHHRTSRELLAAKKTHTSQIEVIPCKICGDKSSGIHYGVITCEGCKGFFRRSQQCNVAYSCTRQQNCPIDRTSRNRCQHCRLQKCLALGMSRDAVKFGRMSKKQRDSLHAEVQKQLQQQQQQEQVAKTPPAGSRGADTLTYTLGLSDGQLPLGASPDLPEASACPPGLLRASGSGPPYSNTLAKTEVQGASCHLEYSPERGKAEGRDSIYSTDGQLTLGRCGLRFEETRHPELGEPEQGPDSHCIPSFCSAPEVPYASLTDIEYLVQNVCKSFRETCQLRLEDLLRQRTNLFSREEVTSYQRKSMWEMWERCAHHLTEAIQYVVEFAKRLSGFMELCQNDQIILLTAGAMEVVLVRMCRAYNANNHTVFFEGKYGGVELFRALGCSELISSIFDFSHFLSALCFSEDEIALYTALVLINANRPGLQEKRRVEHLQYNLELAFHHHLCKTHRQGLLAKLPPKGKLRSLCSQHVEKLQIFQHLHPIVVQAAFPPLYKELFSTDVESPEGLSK

Compound | Potency | activity change, negative = inhibition
CC(C)c1ccc(/C=C2\NC(=O)NC2=O)cc1 | inactive | –
COC(=O)COc1ccc2oc(=O)cc(C)c2c1 | inactive | –
N#Cc1c(-c2ccccc2)cc(-c2ccccc2)nc1SCC(=O)O | inactive | –
COc1cc(S(=O)(=O)N2CCN=C2c2ccccc2)ccc1Cl | inactive | –
Cc1c2c(nc3ccccc13)-c1cccc(=O)n1C2 | 8.91 µM (active) | –
CCOC(=O)C1=C(C)c2ccccc2OC1(C)C(=O)OCC (configuration not stated) | inactive | –
Cc1ccc(-c2c3c(=O)n(C)c(=O)n(C)c3cn2-n2cnnc2)cc1 | 15.8 µM (active) | –
COc1ccc(N(CC(=O)Nc2cc(OC)cc(OC)c2)S(=O)(=O)c2c(C)n[nH]c2C)cc1 | inactive | –
Oc1ccccc1C1=NN(c2ccccc2)C(c2ccccc2)C1 (configuration not stated) | inactive | –
Cc1ccc(N2C(=O)C3C4C=CC(CC4)C3C2=O)cc1Br (configuration not stated) | inactive | –
CC(C)(C)NC(=O)CSc1nnc(NC(=O)CCc2ccccc2)s1 | – | 5.59% [at 1.91 µM] (inactive)
Cc1ccc(NC(=O)Nc2ccccc2)c(Br)c1 | inactive | –
CCc1nc(Nc2ccc(NC(C)=O)cc2)c2oc3ccccc3c2n1 | inactive | –
COc1ccc(C)cc1S(=O)(=O)Nc1cccc(Cl)c1Cl | inactive | –
CN(Cc1nc2ccccc2c(=O)[nH]1)Cc1cc(=O)oc2ccc3ccccc3c12 | inactive | –
CC(NC(=O)COc1ccc(-c2ccccc2)cc1)C1CCCO1 (configuration not stated) | inactive | –
COc1ccc(OC)c(-c2csc(-c3cccs3)n2)c1 | inactive | –
O=C(Nc1ccc(NC(=O)c2ccco2)c(Cl)c1)c1cccc([N+](=O)[O-])c1 | inactive | –
Cc1ccc(NC(=O)Cn2nnc(C(=O)NCc3ccco3)c2N)c(C)c1 | inactive | –
CC1CCCCN1S(=O)(=O)c1ccc(C(=O)Nc2nnc(-c3cccs3)o2)cc1 (configuration not stated) | 0.0891 µM (active) | –
O=C(NCCc1ccccc1Cl)C1CCC(=O)N(CCCc2ccccc2)C1 (configuration not stated) | inactive | –
O=C(N/N=C/c1ccccn1)C12CC3CC(CC(C3)C1)C2 | 2.82 µM (active) | –

Compound | Potency | activity change, negative = inhibition
CCCOc1ccc(N/C=C/C(=O)C(C)(C)C)cc1 | inactive | –
O=C(/C=C/c1ccc(Cl)c([N+](=O)[O-])c1)c1cccnc1 | inactive | –
COc1ccc(/C=N/NC(=O)Nc2ccc3nsnc3c2)c(OC)c1 | inactive | –
CCC1(C)Cc2c(sc3[nH]c(=S)n(Cc4ccccc4)c(=O)c23)CO1 (configuration not stated) | 0.708 µM (active) | –
CS(=O)(=O)Nc1ccccc1N=C(c1ccccc1)c1ccccc1 | – | -31.1% [at 1.91 µM] (inactive)
O=C(/C=C/c1ccc2c(c1)OCCO2)c1ccc(O)cc1 | 1.26 µM (active) | –
CCOC(=O)c1c(S(=O)(=O)Nc2ccc(CN3CCC(C)CC3)cc2)c(C)n(C)c1C | inactive | –
Cn1c(=O)c(=O)n(C)c2cc(S(=O)(=O)CCC(=O)N3CCCCC3)ccc21 | inactive | –
Cc1ccccc1N/N=C/c1ccc(N2CCOCC2)cc1 | inactive | –
COc1cccc(CNC(=O)c2nnn(CC(=O)Nc3cc(C)ccc3C)c2N)c1 | inactive | –
O=[N+]([O-])c1ccc(N2CCSCC2)cc1O | inactive | –
CN(C)c1ccc(/C=C/C(=O)c2ccc(C(C)(C)C)cc2)cc1[N+](=O)[O-] | inactive | –
O=C(Nc1ccc(CN2CCOCC2)cc1)c1cc(Cl)ccc1Cl | inactive | –
CC1CCC(NS(=O)(=O)c2ccc3c(c2)CC(=O)N3)CC1 (configuration not stated) | inactive | –
COc1cc(/C=N/NC(=O)CNC(=O)c2ccncc2)ccc1OC(C)=O | inactive | –
Cc1ccc(Oc2ccc3c(c2)C(=O)N(c2cccc4cccnc24)C3=O)cc1 | inactive | –
CC(NC(=O)Nc1ccccc1)c1ccccc1 (configuration not stated) | inactive | –
COc1ccccc1N1CC(C(=O)Nc2nnc(SCC(=O)NC(C)C)s2)CC1=O (configuration not stated) | inactive | –
CC(NC(=O)Nc1ccccc1)C(c1cccs1)N1CCN(c2ccccc2)CC1 (configuration not stated) | inactive | –
O=C(NC1CC1)C(Cc1ccccc1)NS(=O)(=O)c1ccccc1F (configuration not stated) | inactive | –
CCCc1cc(=O)[nH]c(SCC(=O)N2CCN(S(=O)(=O)c3ccc(C)cc3C)CC2)n1 | – | 4.85% [at 10 µM] (inactive)
CCOC(=O)N1CCN(C(=O)C2CCN(c3ncnc4c3sc3cccc(F)c34)CC2)CC1 | inactive | –

Compound | Potency | activity change, negative = inhibition
O=C(CN1C(=O)c2ccccc2C1=O)NCc1ccc(C(=O)O)cc1 | inactive | –
Cc1ccc(S(=O)(=O)NNC(=S)NC(C)(C)C)cc1 | 8.91 µM (active) | –
Cc1cccc(N2CCN(C(C)C(=O)N3CCc4ccccc43)CC2)c1C (configuration not stated) | inactive | –
O=C(Cn1cc(/C=N/NC(=O)c2cccc(C(F)(F)F)c2)c2ccccc21)Nc1ccc(F)cc1 | 11.2 µM (active) | –
CC(=O)c1ccc(OCC(O)CN2CCN(S(=O)(=O)c3cccc(Br)c3)CC2)cc1 (configuration not stated) | inactive | –
Cc1ccc(S(=O)(=O)N(CCCN(C)C)Cc2ccc3c(c2)OCO3)cc1 | inactive | –
CC1C(=O)C(C)C(c2ccc(O)cc2)NC1c1ccc(O)cc1 (configuration not stated) | inactive | –
COc1ccc(OCC(=O)NNC(=O)c2ccc(-c3ccccc3)cc2)cc1 | inactive | –
COc1ccc(CCNC(=O)CCNS(=O)(=O)c2cc(Br)cnc2N)cc1OC | inactive | –
CC(C)OCCCNC(=O)c1cc(Sc2ccc(F)cc2)nc2ccccc12 | inactive | –
CCn1c(=S)[nH]c2sc3c(c2c1=O)CCCCC3 | 0.447 µM (active) | –
COc1ccc(C(CNC(=O)COc2ccccc2OC)N2CCCCC2)cc1 (configuration not stated) | inactive | –
COc1cc(OC)nc(S(C)(=O)=O)n1 | inactive | –
CCCCOc1ccc(C(=O)NCc2ccncc2)cc1 | inactive | –
CCOc1cc(/C=C(/C#N)c2ccc(Cl)cc2)cc(Cl)c1OCC(=O)O | 0.891 µM (active) | –
N#Cc1c(-c2ccccc2)nc(SCc2cccc(C(F)(F)F)c2)[nH]c1=O | inactive | –
CCC1CCCCN1C(=S)Nc1ccc(S(=O)(=O)Nc2ncccn2)cc1 (configuration not stated) | inactive | –
O=C(NCc1ccccc1)c1onc(CSc2nc3ccccc3[nH]2)c1C(=O)NCc1ccccc1 | inactive | –
O=C(CSc1ccccc1)Nc1nnc(/C=C/c2ccccc2)s1 | 20 µM (active) | –
COCCn1cnc2c1c(=O)n(Cc1ccc(Br)cc1)c(=O)n2Cc1ccccc1 | inactive | –
Cc1cccc(NC(=O)NC(=S)NC(=O)c2ccccc2)c1 | 2.51 µM (active) | –
COc1ccccc1-n1c(-c2cc(-c3ccco3)[nH]n2)n[nH]c1=S | inactive | –

Compound | Potency | activity change, negative = inhibition
O=C1CCC(C(=O)N2CCN(c3ccccc3Cl)CC2)CN1CC1CCCCC1 (configuration not stated) | inactive | –
O=C(N/N=C/c1c[nH]c2ccccc12)c1ccccc1O | 5.62 µM (active) | –
FC(F)(F)c1nnc2c3ccccc3c(Cl)nn12 | inactive | –
CCOC(=O)N1CCN(CCC(=O)Nc2ccccc2)CC1 | inactive | –
CC(=O)c1cccc(OCc2cc(C(=O)NC(C)Cc3cccnc3)no2)c1 (configuration not stated) | inactive | –
CC(=O)CCC(=O)c1ccc2ccccc2c1 | inactive | –
CCc1cccc(OC2OC(CO)C(O)C(O)C2NC(C)=O)c1 (configuration not stated) | inactive | –
COC(=O)Cn1cnc2scc(-c3ccc(C)c(C)c3)c2c1=O | inactive | –
CC1CN(C(=O)CCC(=O)NC2CCN(Cc3ccccc3)CC2)c2ccccc2O1 (configuration not stated) | inactive | –
CCOC(=O)c1ccc(NC(=S)N2CCN(c3ccccn3)CC2)cc1 | inactive | –
COc1cccc(CNC(=O)CCC2CCCN(C(=O)c3ccc(F)c(Cl)c3)C2)c1 (configuration not stated) | inactive | –
CC(C)c1ccc(NC(=S)NC2CC3C=CC2C3)cc1 (configuration not stated) | 3.55 µM (active) | –
O=C1CCC(C(=O)Nc2ccc(OC(F)F)cc2)N1 (configuration not stated) | inactive | –
Cc1cc(CN(C)C(=O)c2cc(COc3ccc(C)c(C)c3)on2)n[nH]1 | inactive | –
C=CCn1c(COc2ccccc2C)nnc1SCC(=O)O | inactive | –
CCNCc1cc2cc(C)ccc2[nH]c1=O | inactive | –
CC(C)C[C@@H](COc1ccccc1)N1CCN(CC(C)C)CCC1=O | inactive | –
Cc1nn(Cc2ccccc2)c(Cl)c1C(=O)OC1CCOC1=O (configuration not stated) | inactive | –
COc1cccc(NC(=O)[C@H](Cc2c[nH]c3ccccc23)NC(=O)[C@@H]2Cc3ccccc3CN2)c1 | inactive | –
CCCOc1cccc(C(=O)Nc2ccccc2C(=O)N2CCN(C)CC2)c1 | inactive | –
Cc1nc(-c2ccccc2)sc1-c1nc(-c2ccccc2)ncc1S(=O)(=O)c1ccccc1 | inactive | –
COc1ccc(-n2nc3c(N4CCC(C(=O)NCc5ccccc5)CC4)nnc(C)c3c2C)cc1 | inactive | –

Compound | Potency | activity change, negative = inhibition
CCCOc1ccc(-c2c(C(=O)N/N=C/c3ccco3)nnn2-c2nonc2N)cc1 | 11.2 µM (active) | –
Brc1ccc2nc(N3CCCC3)sc2c1 | inactive | –
Cn1c(=O)oc2cc(S(=O)(=O)NCCC(=O)NCc3ccccc3Cl)ccc21 | inactive | –
Oc1ccc(Br)cc1C=Nc1ccc2[nH]ncc2c1 | 11.2 µM (active) | –
COC(=O)c1cn(C(=O)c2ccc(Cl)cc2)c2ccccc12 | inactive | –
CSc1cccc(NC(=S)N(Cc2ccccc2)Cc2ccccn2)c1 | 6.31 µM (active) | –
Cc1cccc(N2C(=O)c3ccc(C(=O)Nc4cccc(C(=O)O)c4)cc3C2=O)c1 | inactive | –
COc1ccc(NC(=O)COC(=O)Cn2c(C)nc3ccccc32)cc1OC | inactive | –
COc1ccc(C(=O)Nc2ccccc2C(=O)N/N=C/c2ccccc2OC)cc1 | 15.8 µM (active) | –
O=C(O)CCn1c(Cc2ccccc2)nc2ccccc21 | inactive | –
O=C(CN(C(=O)c1csnn1)c1ccc(Br)cc1)NC1CCCC1 | inactive | –
Clc1ccc(-c2ncc3ccccn23)c(Cl)c1 | inactive | –
CCOC(=O)c1ccccc1NS(=O)(=O)c1c(C)nc2sccn2c1=O | inactive | –
COc1cc(/C=N/NC(=O)c2cccnc2)ccc1OC(=O)c1cccc(Br)c1 | 11.2 µM (active) | –
CCc1ccc(OCC(=O)NCC(c2ccc(Cl)cc2)N2CCCCC2)cc1 (configuration not stated) | inactive | –
COC(=O)c1cc(CNC(=O)CC(C)c2ccccc2)ccc1OC (configuration not stated) | inactive | –
COc1cc(C2C3=C(CCCC3=O)OC3=C2C(=O)CCC3)ccc1OCC(=O)Nc1ccccc1 | inactive | –
CC1CCN(C(=S)c2ccc(-c3ccc(Cl)cc3Cl)o2)CC1 | 15.8 µM (active) | –
Cc1noc(C)c1COC(=O)COc1ccc(-c2ccccc2)cc1 | inactive | –
